# Assay results: PubChem BioAssay (NCATS)
# Several values for one entry are separate records, joined by “and”; a condition that tells them apart may be missing. Identical values can stand only once. Results filed as inconclusive are left out. Activity calls are given as the source filed them. Unless noted, the call rests on the fitted dose curve; in most records, active means well fitted curve in the direction sought with a large enough effect; inconclusive means small, poorly fitted or top-dose-only effect, or another doubt; inactive means no such curve, though single readings can be large; an effect the other way counts as inactive or inconclusive.
# Tests used:
# [1] = target: Alpha-galactosidase A (Homo sapiens) (UniProt P06280); assay: Counterscreen for Glucocerebrosidase Inhibitors: qHTS Assay for Human alpha-Galactosidase at pH 4.5 (AID 992); further: 0% is about no effect
# Chain of Alpha-galactosidase A (Homo sapiens) (P06280 whole entry, looked up): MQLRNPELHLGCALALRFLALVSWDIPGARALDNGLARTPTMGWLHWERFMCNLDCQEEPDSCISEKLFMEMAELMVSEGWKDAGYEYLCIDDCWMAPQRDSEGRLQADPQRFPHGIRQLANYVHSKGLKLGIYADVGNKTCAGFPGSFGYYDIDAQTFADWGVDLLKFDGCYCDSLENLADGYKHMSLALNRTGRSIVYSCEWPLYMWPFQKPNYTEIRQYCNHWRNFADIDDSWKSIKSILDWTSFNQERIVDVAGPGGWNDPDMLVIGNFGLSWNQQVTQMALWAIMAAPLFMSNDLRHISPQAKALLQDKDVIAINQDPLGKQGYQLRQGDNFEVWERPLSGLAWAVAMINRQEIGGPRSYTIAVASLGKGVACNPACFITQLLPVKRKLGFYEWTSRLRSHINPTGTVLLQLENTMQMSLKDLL
# Procedure, shortened: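 Citrate buffer pH 4.5, Tween-20 0.005%. Enzyme 2 nM, substrate 80 uM, 20 min RT. Stop pH 10. Fluorescence Ex 365/Em 440. AC50 by Hill fit.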
# [2] = target: alpha-glucosidase (Oryza sativa, rice) (UniProt Q653V4); assay: Counterscreen for Glucocerebrosidase Inhibitors: qHTS Assay for Rice alpha-Glucosidase at pH 5.0 (AID 997);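 further: 0% = full activity with enzyme and -100% = basal without enzyme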
# Procedure, shortened: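 Endpoint fluorogenic assay at pH 5.0: compounds (0.7 nM to 77 uM) titrated against 4 nM rice enzyme and 400 uM 4-MU-alpha-glucoside for 20 min at room temperature; NaOH/glycine stop, read ex 365/em 440 nm, Hill-fitted AC50.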
# [3] = Validation of Assay for Modulators of Lamin A Splicing (AID 1459; active means well fitted curve in the direction sought with a large enough effect in the signal ratio; the % refers to the signal ratio;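 further: cells exposed to compound for two days before reading; 0% is about no effect; ratio rise marks activators and ratio drop marks inhibitors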)
# Procedure, shortened: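 Dual-reporter HeLa S3 line (lamin A-EGFP minigene, DsRed2) treated with compounds 48 hrs, 0.5% DMSO final. Endpoint: EGFP/DsRed2 total intensity ratio from laser-scanning microplate cytometry.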
# [4] = qHTS Assay for Lipid Storage Modulators (AID 1519; calls by dose curve; on activity change, negative = inhibition: on the % scale 0 is the no-effect control and ±100 the full control effect); conditions: Drosophila S3 cells, BODIPY lipid droplet/cell ratio, laser cytometry, cells loaded with oleic acid
# Procedure, shortened: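 Cells seeded at 5,000 per well were treated with compounds over a concentration series and loaded with oleic acid (400 uM, as added). Lipid droplet fluorescence (488 nm excitation, 500-530 nm channel) was read by laser-scanning cytometry and normalized to 20 uM Triacsin C.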
# [5] = Counterscreen for APE1 Inhibitors: Fluorescent Dye Displacement Validation Assay (AID 1707);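 further: plate controls were ThO with dsDNA and no compound for no effect and ThO without dsDNA for full effect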
# Procedure, shortened: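 Signal: ThO fluorescence (ex 480 nm/em 540 nm) on binding 50 nM dsDNA; displacement by test compound reduces it. Conditions: 250 nM dye, 50 mM Tris-HCl pH7.5, 2 mM MgCl2, 50mM NaCl, 0.01% Tween-20.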
# [6] = target: Endonuclease 4 (Escherichia coli (strain K12)) (UniProt P0A6C1); assay: Counterscreen for APE1 Inhibitors: qHTS Validation Assay for Inhibitors of Endonuclease IV (AID 1708); further: on the % scale 0 is the no-effect control and ±100 the full control effect
# Procedure, shortened: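 The reaction buffer contained 50 mM Tris-HCl pH 7.5, 50 mM NaCl, 2 mM MgCl2, 1 mM DTT and 0.01% Tween-20. Incision of a 50 nM fluorophore/quencher THF substrate by 2 nM enzyme was measured kinetically.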
# [7] = qHTS for differential inhibitors of proliferation of Plasmodium falciparum line 7G8 (AID 1815);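 further: parasite growth measured after three days of incubation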; further: potency means the concentration at half of the fitted maximal effect;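 on activity change, negative = inhibition: plate controls were vehicle wells for no effect and reference inhibitor wells for full effect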
# [8] = target: DNA repair nuclease/redox regulator APEX1 (Homo sapiens) (UniProt P27695); assay: qHTS Validation Assay for Inhibitors of the Human Apurinic/apyrimidinic Endonuclease 1 (APE1) (AID 1705; further: potency means the concentration at half of the fitted maximal effect;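 on activity change, negative = inhibition: TAMRA fluorescence gain over two minutes as APE1 cuts a quenched THF abasic duplex; on the % scale 0 is the no-effect control and ±100 the full control effect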)
# Chain of DNA repair nuclease/redox regulator APEX1 (Homo sapiens) (P27695 whole entry, looked up): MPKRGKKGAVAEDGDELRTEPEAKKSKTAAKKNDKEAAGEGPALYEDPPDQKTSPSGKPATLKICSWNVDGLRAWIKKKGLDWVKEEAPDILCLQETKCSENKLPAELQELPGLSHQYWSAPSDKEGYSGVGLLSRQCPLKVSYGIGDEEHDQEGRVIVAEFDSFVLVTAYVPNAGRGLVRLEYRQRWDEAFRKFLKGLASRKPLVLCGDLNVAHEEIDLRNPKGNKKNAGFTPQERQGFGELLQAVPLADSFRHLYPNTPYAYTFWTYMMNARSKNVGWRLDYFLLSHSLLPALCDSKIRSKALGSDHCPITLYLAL
# Procedure, shortened: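 Substrate: 50 nM final fluorophore/quencher THF-abasic duplex. Enzyme preincubated with compounds 15 min, RT. Progress derived from fluorescence difference, third minus first kinetic read.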
# [9] = measured here: cell count channel max response
# [10] = measured here: lipid channel max response
smiles,measurement,setting,value
CC(C)COC(=O)OCN1C(=O)CN(CCN2CC(=O)N(COC(=O)OCC(C)C)C(=O)C2)CC1=O,outcome,[1],inactive
same,outcome,[2],inactive
same,outcome,[3],inactive
same,"activity change, negative = inhibition",[4]; at 57.5 µM (top of the series),1.23% (inactive)
same,max response,[4]; [9],3.57%
same,max response,[4]; [10],4.19%
same,outcome,[5],inactive
same,outcome,[6],inactive
same,Potency,[7],inactive
CO/N=C1\CN(c2nc3c(cc2F)c(=O)c(C(=O)O)cn3C2CC2)CC1CN (centres undefined),"activity change, negative = inhibition",[4]; at 57.5 µM (top of the series),8.95% (inactive)
same,max response,[4]; [9],11%
same,max response,[4]; [10],24%
CCCCCCCCCCCCCCCCOP(=O)([O-])OCC[N+](C)(C)C,"activity change, negative = inhibition",[4]; at 57.5 µM (top of the series),6.36% (inactive)
same,max response,[4]; [9],14.5%
same,max response,[4]; [10],23.7%
CCCCOc1ccc(C(=O)CCN2CCCCC2)cc1,"activity change, negative = inhibition",[4]; at 57.5 µM (top of the series),-7.63% (inactive)
same,max response,[4]; [9],0.252%
same,max response,[4]; [10],0.832%
COc1c(C)c2c(c(O)c1C/C=C(\C)CCC(=O)O)C(=O)OC2,"activity change, negative = inhibition",[4]; at 25.7 µM (top of the series),-1.1% (inactive)
same,max response,[4]; [9],6.28%
same,max response,[4]; [10],5.14%
CC(O)(P(=O)(O)O)P(=O)(O)O,"activity change, negative = inhibition",[4]; at 25.7 µM (top of the series),2.54% (inactive)
same,max response,[4]; [9],-3.25%
same,max response,[4]; [10],-0.531%
O=C(O)c1cc2cc(Cc3cccnc3)ccc2o1,outcome,[1],inactive
same,outcome,[2],inactive
same,outcome,[3],inactive
same,"activity change, negative = inhibition",[4]; at 57.5 µM (top of the series),4.53% (inactive)
same,max response,[4]; [9],9.59%
same,max response,[4]; [10],18.2%
same,Potency,[8],inactive
same,outcome,[5],inactive
same,outcome,[6],inactive
same,Potency,[7],inactive
O=C(OCC(O)CO)c1ccccc1Nc1ccnc2cc(Cl)ccc12 (centres undefined),"activity change, negative = inhibition",[4]; at 57.5 µM (top of the series),0.748% (inactive)
same,max response,[4]; [9],5.57%
same,max response,[4]; [10],7.83%
CCCn1c(=O)[nH]c(=O)c2[nH]cnc21,outcome,[1],inactive
same,outcome,[2],inactive
same,outcome,[3],inactive
same,"activity change, negative = inhibition",[4]; at 57.5 µM (top of the series),-0.904% (inactive)
same,max response,[4]; [9],29.5%
same,max response,[4]; [10],25.8%
same,Potency,[8],inactive
same,outcome,[5],inactive
same,outcome,[6],inactive
same,Potency,[7],inactive
CCOc1ccc(Cc2nccc3cc(OCC)c(OCC)cc23)cc1OCC,"activity change, negative = inhibition",[4]; at 57.5 µM (top of the series),-21.1% (inactive)
same,max response,[4]; [9],-4.38%
same,max response,[4]; [10],-26.4%
CCN(CC)CCOC(=O)C(c1ccccc1)C1CCCCC1 (centres undefined),"activity change, negative = inhibition",[4]; at 57.5 µM (top of the series),-0.866% (inactive)
same,max response,[4]; [9],11.2%
same,max response,[4]; [10],13.6%
CC1(C)CCC(NC(=O)[C@@H](N)CCC(=O)O)CC1,outcome,[3],inactive
same,Potency,[8],inactive
same,outcome,[5],inactive
same,outcome,[6],inactive
same,Potency,[7],inactive
NCCc1ccn[nH]1,"activity change, negative = inhibition",[4]; at 25.7 µM (top of the series),-0.85% (inactive)
same,max response,[4]; [9],12.5%
same,max response,[4]; [10],11.2%
CC(=O)Nc1c(I)cc(I)c(C(=O)O)c1I,"activity change, negative = inhibition",[4]; at 57.5 µM (top of the series),5.69% (inactive)
same,max response,[4]; [9],5.35%
same,max response,[4]; [10],12.7%
CN1CCN(CCCN2c3ccccc3Sc3ccc(S(=O)(=O)N(C)C)cc32)CC1,"activity change, negative = inhibition",[4]; at 25.7 µM (top of the series),-2.96% (inactive)
same,max response,[4]; [9],-3.59%
same,max response,[4]; [10],-5.35%
Cc1c(C(N)=O)cc([N+](=O)[O-])cc1[N+](=O)[O-],"activity change, negative = inhibition",[4]; at 57.5 µM (top of the series),9.82% (inactive)
same,max response,[4]; [9],12.8%
same,max response,[4]; [10],29.3%
CCn1cc(C(=O)O)c(=O)c2cnc(N3CCCC3)nc21,"activity change, negative = inhibition",[4]; at 25.7 µM (top of the series),-3.05% (inactive)
same,max response,[4]; [9],-11.9%
same,max response,[4]; [10],-16.2%
C1CCc2nnnn2CC1,outcome,[1],inactive
same,outcome,[2],inactive
same,outcome,[3],inactive
same,"activity change, negative = inhibition",[4]; at 25.7 µM (top of the series),0.501% (inactive)
same,"activity change, negative = inhibition",[4]; at 57.5 µM (top of the series),0.8% (inactive)
same,max response,[4]; [9],12.5% and 9.15%
same,max response,[4]; [10],18% and 12.4%
same,Potency,[8],inactive
same,outcome,[5],inactive
same,outcome,[6],inactive
same,Potency,[7],inactive
Oc1c(I)cc(I)c2cccnc12,"activity change, negative = inhibition",[4]; at 57.5 µM (top of the series),-2.05% (inactive)
same,max response,[4]; [9],9.29%
same,max response,[4]; [10],10.6%
C[C@@H](CN(C)C)CN1c2ccccc2Sc2ccccc21,"activity change, negative = inhibition",[4]; at 25.7 µM (top of the series),-1.55% (inactive)
same,max response,[4]; [9],-4.09%
same,max response,[4]; [10],-6.89%
c1ccc(-c2ccc(C(c3ccccc3)n3ccnc3)cc2)cc1 (centres undefined),"activity change, negative = inhibition",[4]; at 57.5 µM (top of the series),13.6% (inactive)
same,max response,[4]; [9],10.1%
same,max response,[4]; [10],27.7%
CC[N+](CC)(CCNC(=O)C(=O)NCC[N+](CC)(CC)Cc1ccccc1Cl)Cc1ccccc1Cl,"activity change, negative = inhibition",[4]; at 57.5 µM (top of the series),1.97% (inactive)
same,max response,[4]; [9],-14%
same,max response,[4]; [10],-12.6%
CN1C2CCC1CC(OC(=O)c1c[nH]c3ccccc13)C2 (centres undefined),outcome,[3],inactive
same,Potency,[8],39.8 µM (active)
same,outcome,[5],inactive
same,outcome,[6],inactive
same,Potency,[7],7.08 µM (active)
N[C@@H](Cc1cnc[nH]1)C(=O)O,outcome,[1],inactive
same,outcome,[2],inactive
same,outcome,[3],inactive
same,"activity change, negative = inhibition",[4]; at 57.5 µM (top of the series),2.39% (inactive)
same,max response,[4]; [9],-24.8%
same,max response,[4]; [10],-24.4%
same,Potency,[8],inactive
same,outcome,[5],inactive
same,outcome,[6],inactive
same,Potency,[7],inactive
CCC(NC(C)C)C(O)c1ccc(O)c(O)c1 (centres undefined),outcome,[3],inactive
same,"activity change, negative = inhibition",[4]; at 57.5 µM (top of the series),1.71% (inactive)
same,max response,[4]; [9],7.27%
same,max response,[4]; [10],6.31%
same,Potency,[8],inactive
same,outcome,[5],inactive
same,outcome,[6],inactive
same,Potency,[7],11.2 µM (active)
COc1c2occc2c(OC)c2c(=O)cc(C)oc12,"activity change, negative = inhibition",[4]; at 25.7 µM (top of the series),2.26% (inactive)
same,max response,[4]; [9],3.81%
same,max response,[4]; [10],5.65%
CCN(CCCCOC(=O)c1ccc(OC)c(OC)c1)C(C)Cc1ccc(OC)cc1 (centres undefined),"activity change, negative = inhibition",[4]; at 57.5 µM (top of the series),3.28% (inactive)
same,max response,[4]; [9],17.5%
same,max response,[4]; [10],26.2%
CCCCOc1ccc(OCCCN2CCOCC2)cc1,"activity change, negative = inhibition",[4]; at 25.7 µM (top of the series),-0.243% (inactive)
same,max response,[4]; [9],-13.4%
same,max response,[4]; [10],-13.4%
O=C(COc1ccc(Cl)cc1)N1CCN(Cc2ccc3c(c2)OCO3)CC1,"activity change, negative = inhibition",[4]; at 25.7 µM (top of the series),1.24% (inactive)
same,max response,[4]; [9],-6.27%
same,max response,[4]; [10],-4.72%
CC(C)(Oc1ccc(Cl)cc1)C(=O)O,"activity change, negative = inhibition",[4]; at 25.7 µM (top of the series),-1.74% (inactive)
same,max response,[4]; [9],1.11%
same,max response,[4]; [10],-1.85%
Nc1cc(Cl)c(NC2=NCCN2)c(Cl)c1,outcome,[1],inactive
same,outcome,[2],inactive
same,outcome,[3],inactive
same,Potency,[8],inactive
same,outcome,[5],inactive
same,Potency,[7],inactive
COC(=O)[C@H]1[C@H]2C[C@H]3c4[nH]c5ccccc5c4CCN3C[C@H]2CC[C@@H]1O,outcome,[3],inactive
same,Potency,[8],inactive
same,outcome,[5],inactive
same,outcome,[6],inactive
